The source of these data is PubChem BioAssay.

Structures are written as SMILES. Calls of active or inactive are those of the source. Unless noted, how the calls were made is not given here.

The nature of assay [1]: P. berghei load reduction in hepatocytes – cell-based, HepG2, luciferase luminescence, HepG2 viability, primary screen (AID 624349; in the data active means parasite load remaining mostly below about 12%, no sharp cut-off; inactive means mostly above about 10%;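 further: 100% = mean of DMSO negative control wells on the same plate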). The settings on record: P. berghei liver stage in HepG2, luciferase luminescence, concentration not given here; parasite load remaining: stronger effect = lower value; viability: measured here: HepG2 viability without parasites.
Assay [2] can be described thus: signal quenchers or enhancers, Cy5 substrate/SSB – biochemical, NIH Clinical Collection, E. coli SSB, artefact control for HCV NS3 helicase inhibitor project (AID 743268). Particulars: Cy5-oligo bound E. coli SSB, fluorescence interference.
Assay [3] deals with Hepatitis C virus NS3 helicase. In words: blockers of NS3h binding to DNA – biochemical, fluorescence polarization, NIH Clinical Collection, primary screen (AID 743270). Particulars: NS3 helicase binding to Cy5-dT15 DNA, stronger effect = higher value, concentration not given here. In general terms: Polarisation of emitted light reports the rotation of a fluorescent probe.
Assay [4] concerns the target Single-stranded DNA-binding protein (Escherichia coli (strain K12)) (UniProt P0AGE0). The assay is described as follows: SSB-ssDNA binding inhibitors – biochemical, fluorescence polarization, NIH Clinical Collection, counter-screen for HCV NS3 helicase inhibitor project (AID 743271; in the data active means inhibition above about 28%). The settings on record: E. coli SSB-DNA binding, stronger effect = higher value, concentration not given here.

Assay [5] in a line: compounds distorting NS3 helicase fluorescence signal – biochemical, NIH Clinical Collection, artefact control for HCV NS3 helicase inhibitor project (AID 743272).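 Further: HCV NS3 helicase with a Cy5 labelled single stranded DNA probe.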 The settings on record: fluorescence interference counterscreen, HCV NS3 helicase assay; stronger effect = lower value. In general terms: The purpose of a counterscreen is to sort out artefacts and off-target activity.
Assay [6] concerns Neuropilin-2 / VEGF-C interaction (human). In words: small molecules blocking Neuropilin-2/VEGF-C interaction – biochemical, microplate binding format, z-score (AID 743281). The settings on record: microplate NRP2/VEGF-C binding assay; stronger effect = lower value.
Assay [7] in a line: modulation of C. elegans fzo-1 (AID 1259413).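 Further: fzo-1 mutant C. elegans worms in liquid wells.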 Particulars: C. elegans fzo-1 modulator screen, mean read-out; stronger effect = higher value.
The nature of assay [8]: EMT-state selective cytotoxicity in co-culture – imaging, PC-3E GFP, TEM4-18 mCherry, primary screen (AID 1345086;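 active means compounds killing one labelled cell type while sparing the other, by normalised counts and ratio limits, not self-fluorescent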;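 on all read-outs here: cells exposed to compound for 72 h before imaging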;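 on red/green cell ratio (normalised): normalised mesenchymal count divided by normalised epithelial count so high means epithelial killing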). Particulars: PC-3E GFP / TEM4-18 mCherry co-culture, imaging cell counts, at 1 µM; for red/green cell ratio (normalised): actives lie on both sides.
The nature of assay [9]: viability loss with induced miR-34 in A549 – imaging, A549 dox-inducible miR-34, nuclei and caspase counts, primary screen (AID 1347080;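 active means compounds whose cell count with miR-34 switched on is under 0.7 times the count with it off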). The settings on record: A549 miR-34 inducible, Hoechst nuclei count, 48 h.
The nature of assay [10]: galactose survival enhancers in mitochondrial complex I cybrids – cell-based, galactose medium, ATP luminescence, primary screen (AID 1645843;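 active means z-score of at least 1.8 in each of two replicates, scored against plate mean and spread of sample wells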;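 further: positive z means more ATP and so rescue of galactose-driven cybrid death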). Particulars: complex I mutant cybrid cells, 72 h, stronger effect = higher value.
In a further assay the test system is F380Y. The assay is described as follows: BK channel mutant inhibitors and activators – cell-based, U2OS BacMam, thallium flux, beta subunits, selectivity assay, profiling panel (AID 1259406;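 active means thallium flux through the channel raised or lowered by more than 3 SD from vehicle-only wells, actives on both sides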;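 further: initial slope of Thallos dye fluorescence rise after thallium is added; log ratio against the mean of 0.3% DMSO vehicle wells on the same plate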). The settings on record: U2OS BacMam BK variants, at 30 µM.
The subject of the next assay is F380Y/beta1. The assay is described as above. The settings on record: U2OS BacMam BK variants, at 30 µM.
The next assay deals with F380Y/beta2Delta. The description is as above. The settings on record: U2OS BacMam BK variants, at 30 µM.
In the next assay the test system is F380Y/beta4. The assay is described as above. The settings on record: U2OS BacMam BK variants, at 30 µM.
Assay [11] addresses Calcium-activated potassium channel subunit alpha-1 (Homo sapiens) + Leucine-rich repeat-containing protein 26 (Homo sapiens) (UniProt Q12791+Q2I0M4). The assay is described as above. The settings on record: U2OS BacMam BK variants, F380Y/Slo1WT/gamma1, at 30 µM.
Another assay deals with R275C. The description is as above. The settings on record: U2OS BacMam BK variants, at 30 µM.
A further assay has as its system R275C/beta1. The assay is described as above. Particulars: U2OS BacMam BK variants, at 30 µM.
The next assay deals with R275C/beta2Delta. Described as above. The settings on record: U2OS BacMam BK variants, at 30 µM.
Another assay relates to R275C/beta4. Described as above. Particulars: U2OS BacMam BK variants, at 30 µM.
The test system of a further assay is R275C/Slo1WT/beta2. Described as above. The settings on record: U2OS BacMam BK variants, at 30 µM.
Where [12] appears, read: measured here: epithelial PC-3E GFP cell survival.
The mark [13] stands for this setting: measured here: mesenchymal TEM4-18 mCherry cell survival.
The mark [14] stands for this setting: measured here: relative caspase fold change +Dox/-Dox.
The mark [15] stands for this setting: measured here: total cells with miR-34 induction, stronger effect = lower value.
Where [16] appears, read: measured here: total cells without miR-34 induction.
Where [17] appears, read: counts scaled to control wells, 1 = unselective.

Calcium-activated potassium channel subunit alpha-1 (Homo sapiens) + Leucine-rich repeat-containing protein 26 (Homo sapiens), sequence (Q2I0M4 whole entry, looked up, one chain of several): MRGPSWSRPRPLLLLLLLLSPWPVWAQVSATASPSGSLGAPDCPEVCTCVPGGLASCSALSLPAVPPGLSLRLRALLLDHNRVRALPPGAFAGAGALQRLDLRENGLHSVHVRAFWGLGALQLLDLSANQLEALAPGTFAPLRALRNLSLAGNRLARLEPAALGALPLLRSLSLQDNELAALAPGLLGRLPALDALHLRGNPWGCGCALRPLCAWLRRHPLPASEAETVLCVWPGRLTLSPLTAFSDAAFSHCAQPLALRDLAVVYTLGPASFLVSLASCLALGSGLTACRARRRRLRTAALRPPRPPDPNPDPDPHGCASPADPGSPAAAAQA

Usually viability stands for the share of living cells, or the viability signal relative to a control. As a reminder, the inhibition is the relative decrease from the control value, in per cent. Regarding `CCN(C(C)=O)c1cccc(-c2ccnc3c(C#N)cnn23)c1`, in assay [1], the parasite load remaining is 67.8% (inactive). Further, the viability in assay [1] worked out at 71%. Besides, the fluorescence ratio in assay [2] was 0.96 (inactive); in assay [5], 0.98 (inactive). In addition, the inhibition in assay [3] is -1.97% (inactive); in assay [4] it was -3.54% (inactive). The z-score in [6] was -0.583 (inactive); in assay [10], 0.945 (inactive). Besides, the mean signal in assay [7] was 228 (inactive). Besides, the red/green cell ratio (normalised) in assay [8] was 1.11 (inactive). The normalised cell number in assay [8] (setting [12]) was found to be 1.1; in [8] (setting [13]) it was 1.22. Moreover, the fold change is 0.85 (inactive) in [9] (stronger effect = lower value) and 1.13 in assay [9] (setting [14]). Besides, the cell count turned out to be 8990 in assay [9] (setting [15]) and 10600 in assay [9] (setting [16]).
Turning to `C=CCN1CC[C@]23c4c5ccc(O)c4O[C@H]2C(=O)CCC3(O)[C@H]1C5` (stereo partly specified), the mean signal in assay [7] is 247 (inactive).
On to `CC12CCC(=O)C=C1CCC1C2CCC2(C)C(O)CCC12` (stereo unspecified), for which, in [1], the parasite load remaining is 38.7% (inactive). The viability in [1] is 100%. The figures for the fluorescence ratio in [2] and in assay [5] were 0.97 (inactive) and 1.01 (inactive), respectively. The inhibition in [3] was -3.18% (inactive); in [4] it was -3.53% (inactive). The fold change was 0.96 (inactive) in [9] (stronger effect = lower value) and 2.43 in [9] (setting [14]). In addition, the figures for the cell count in assay [9] (setting [15]) and in assay [9] (setting [16]) were 9970 and 10400, respectively. For the same compound, the z-score in assay [10] was -0.235 (inactive). Further, the log fold change Tl+ flux in the assay on F380Y is 0.0199 (inactive); in the assay on F380Y/beta1, 0.0232 (inactive); in the assay with F380Y/beta2Delta it was 0.032 (inactive); with F380Y/beta4, -0.0491 (inactive); in [11] it was -0.042 (inactive); with R275C, 0.011 (inactive). In addition, the log fold change Tl+ flux is 0.00563 (inactive) in the assay on R275C/beta1, 0.059 (inactive) with R275C/beta2Delta, -0.00525 (inactive) with R275C/beta4 and -0.0485 (inactive) in the assay on R275C/Slo1WT/beta2.
In the case of `CC(=O)OCC1=C(C(=O)O)N2C(=O)[C@@H](N)C2SC1` (stereo partly specified), the red/green cell ratio (normalised) in [8] was 1.18 (inactive). In addition, the normalised cell number came out at 0.96 in assay [8] (setting [12]) and 1.14 in [8] (setting [13]).
For `CC12CCC(=O)C[C@@H]1CC[C@@H]1[C@@H]2CCC2(C)[C@H]1CC[C@]2(C)O` (stereo partly specified), the compound was called inactive in assay [6]. Further, the mean signal in assay [7] was 277 (inactive).
With `CN1C(=O)c2ccccc2NC(=O)[C@@H]1Cc1ccccc1`, the red/green cell ratio (normalised) in assay [8] (setting [17]) is 1.03 (inactive). Also, the figures for the normalised cell number in assay [8] (setting [12]) and in assay [8] (setting [13]) were 1.1 and 1.13, respectively.
Consider `O=C1NCC[C@H]1O`, for which the red/green cell ratio (normalised) in [8] (setting [17]) is 0.95 (inactive). Also, the figures for the normalised cell number in [8] (setting [12]) and in assay [8] (setting [13]) were 1.13 and 1.08, respectively.
As for `CC12CC[C@H](O)CC1=CC[C@@H]1[C@@H]2CCC2(C)[C@H]1CC[C@]2(C)O` (stereo partly specified), the compound was called inactive in [6]. The mean signal in [7] was 278 (inactive).
`CN1C[C@H](C(=O)N[C@]2(C)O[C@@]3(O)C4CCCN4C(=O)[C@H](Cc4ccccc4)N3C2=O)C=C2c3cccc4[nH]cc(c34)C[C@H]21` (stereo partly specified): the red/green cell ratio (normalised) in assay [8] is 0.93 (inactive). The normalised cell number in assay [8] (setting [12]) came to 1.08; in assay [8] (setting [13]) it was 1.
Turning to `COc1cc([C@@H]2c3cc4c(cc3[C@H](OC(C)=O)C3COC(=O)[C@H]32)OCO4)cc(OC)c1OC` (stereo partly specified), in assay [8] (setting [17]), the red/green cell ratio (normalised) is 1.07 (inactive). The normalised cell number in assay [8] (setting [12]) worked out at 0.19; in assay [8] (setting [13]), 0.2.
On the same counts, the results for `C[C@@H]1C(=O)OC2[C@H](O)C34[C@@H]5OC(=O)[C@@]3(OC3OC(=O)[C@H](O)[C@@]34[C@H](C(C)(C)C)[C@H]5O)[C@]21O` (stereo partly specified) are 1.08 (inactive), 0.86 and 0.93.
Regarding `CC[C@H](c1cccc(O)c1)[C@@H](C)CN(C)C`, in assay [8], the red/green cell ratio (normalised) was 0.92 (inactive). Also, the normalised cell number in assay [8] (setting [12]) was found to be 1.05; in assay [8] (setting [13]), 0.96.
`C[C@]12C=CC(=O)C=C1CCC1C2CC[C@]2(C)C(=O)CCC12` (stereo partly specified): the red/green cell ratio (normalised) in assay [8] is 1.05 (inactive). For the same compound, the normalised cell number was found to be 1.06 in [8] (setting [12]) and 1.12 in assay [8] (setting [13]).
For `C[C@]12[C@H](O)CC3C(CC[C@@H]4C[C@@H](O)CC[C@]34C)[C@@]1(O)CC[C@@H]2C1=CC(=O)OC1` (stereo partly specified) the same measures were 0.53 (inactive), 0.38 and 0.2.
Consider `CCC(C)C(=O)O[C@@H]1C[C@@]2(C)[C@H](c3ccoc3)OC(=O)CC23OC2(C)O[C@]14C1(C)[C@@H](CC(=O)OC)C5(C)CC1(O)[C@](O)(C5OC(=O)C1(C)OC1C)[C@@H](OC(C)=O)[C@]34O2` (stereo partly specified), for which, in assay [8] (setting [17]), the red/green cell ratio (normalised) was 1.2 (inactive). The normalised cell number in [8] (setting [12]) was determined as 0.97; in assay [8] (setting [13]), 1.16.
Regarding `Cc1ncc(C[n+]2csc(CCO)c2C)c(=O)[nH]1`, the red/green cell ratio (normalised) in assay [8] (setting [17]) was 0.81 (inactive). In addition, the normalised cell number amounted to 1.27 in [8] (setting [12]) and 1.03 in [8] (setting [13]).
For `CC1(C)CC(=O)C(Cl)C(=O)C1` the same measures were 0.82 (inactive), 1.28 and 1.05.
In the case of `CN1C2CC(=O)CC1[C@H](O)C2` (stereo partly specified), the red/green cell ratio (normalised) in [8] (setting [17]) was 0.81 (inactive). The normalised cell number in assay [8] (setting [12]) worked out at 1.25; in assay [8] (setting [13]) it was 1.01.
On to `Cc1cc(O)cc2oc(=O)c3c(O)cc(O)cc3c12`, for which, in assay [8] (setting [17]), the red/green cell ratio (normalised) is 0.89 (inactive). The normalised cell number in assay [8] (setting [12]) was 0.99; in assay [8] (setting [13]) it was 0.88.
With `CC12CCC(=O)C=C1CC[C@@H]1[C@@H]2CCC2(C)[C@H]1CC[C@]2(C)O` (stereo partly specified), the result in assay [6] was inactive. In addition, in [7], the mean signal was 283 (inactive).
